Screening data as filed in PubChem.
Rows were chosen to be rich in hits. Some 19% of all compounds tested hit in one or more screens of this group.
TDP1 cell noCPT = qHTS for Inhibitors of human tyrosyl-DNA phosphodiesterase 1 (TDP1): qHTS in cells in absence of CPT; Potency, µM (titrated, usually from 46.2 µM), actives largely listed as inhibitors; DT40 Tdp1-/- hTDP1 cells, no CPT, ATP luminescence, 48 h; 15% of 420,000 active; further: nearly all actives have a fitted effect of over 55% in size
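Chicken DT40 Tdp1-/- cells stably complemented with human TDP1 were seeded at 400 cells/well with DMSO in place of 20 nM camptothecin. After compound pinning, cells grew at least 48 hr at 37 °C; viability read by CellTiter-Glo luminescence.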
uPA surface inh = blocks generation of uPA at the cell surface; cell surface uPA generation assay, qHTS; AID 540303; Potency, µM (top dose mostly 38.3 µM), actives largely listed as inhibitors; 0.31% of 330,000 active; active means well fitted inhibition curve with a large enough effect; inconclusive means small, poorly fitted or top-dose-only effect; inactive means no such curve, though single readings can be large or run the other way; tested in mouse RAW 264.7 cells; further: nearly all actives have a fitted effect of over 55% in size
IL-1B inflam inh = inflammasome signaling inhibition, IL-1 beta readout; THP-1 LPS/ATP IL-1B secretion, AlphaLISA, 16 h; active compounds read low; activity change, % at 57.5 µM; 4.7% of 360,000 active; AID 743279; in the data active means activity change below about -50%; inconclusive means mostly about -30% to -49%
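THP-1 cells pretreated 1 hr with compounds (up to 57.5 uM final), then stimulated with LPS (250 ng/mL final) plus ATP (1.25 mM final); secreted IL-1B measured by AlphaLISA after 16 hr, decreased signal indicating inhibition.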
DT40 TDP1 CPT = DT40-hTDP1 cell growth loss with CPT. chicken DT40 Tdp1-/-;hTDP1 cells + 20 nM CPT, ATP luminescence, 48 h. Potency, µM (titrated, usually from 46.2 µM), hits mostly inhibitors. 12% of 420,000 active; further: nearly all actives have a fitted effect of over 55% in size
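Chicken DT40 Tdp1-/- cells complemented with human TDP1, 400 cells/well, exposed to compounds plus 20 nM camptothecin for at least 48 h at 37 C; viability read as ATP content by CellTiter-Glo luminescence.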
HT1080-NT tox = kills 2HG-producing HT-1080-NT fibrosarcoma cells. HT-1080-NT fibrosarcoma viability, CellTiter-Glo ATP luminescence, 48 h. Potency, µM (doses to about 46.1 µM), actives largely listed as cytotoxic. 1.6% of 360,000 active;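 further: NT is the 2HG producing partner of a matched IDH1 knockdown line; nearly all actives have a fitted effect of over 55% in size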
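Luminescent CellTiter-Glo readout after 48 hours of compound exposure at 37 degrees C defined viability of HT-1080-NT cells. Activity was normalized to DMSO wells and cell-free media wells; concentration-response curves were fitted and assigned curve classes.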
HT1080 IDH1KD tx = kills HT-1080 cells with IDH1 knockdown; HT-1080 IDH1 knockdown viability, ATP luminescence, 48 h; Potency, µM (titrated, usually from 46.1 µM), hits mostly cytotoxic; 2% of 360,000 active
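Luminescent ATP read-out (CellTiter-Glo, 10 min at room temperature) after 48 h compound exposure at 37 °C gave viability of IDH1-knockdown HT-1080 cells. Activity was normalised to DMSO and cell-free wells, then fitted as concentration-response curves.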
A number is an active result; . = inactive; ? = inconclusive; / = no result shown; [ ] = another dose, or the depositor's remark. Unless noted, the call rests on the fitted dose curve; in most records, active means well fitted curve in the direction sought with a large enough effect; inconclusive means small, poorly fitted or top-dose-only effect, or another doubt; inactive means no such curve, though single readings can be large; an effect the other way counts as inactive or inconclusive.

SMILES | TDP1 cell noCPT | uPA surface inh | IL-1B inflam inh | DT40 TDP1 CPT | HT1080-NT tox | HT1080 IDH1KD tx
O=C1CCCN1c1ccc(S(=O)(=O)NCCOc2ccccc2)cc1 | 11.2µM | . | . | ? | . | .
O=C1NC[C@H](CC2CCCCC2)N(CCC23CC4CC(CC(C4)C2)C3)C1=O | . | / | . | . | . | .
C=CCSC(=C(C#N)C#N)c1cc2c([nH]1)CCCC2 | 12µM | . | -115 | 10µM | 16µM | 16µM
CCCCCCCCCCCCCCC(O)C[N+](C)(CCO)CCO (configuration not stated) | 3.7µM | . | -100 | 2.3µM | ? | 18µM
CSc1cccc(NC(=O)CN2C(=O)COc3ccc(Cl)cc32)c1 | 20.6µM | / | / | ? | / | /
CCOC(=O)CSc1nc2sc3c(c2c(=O)n1-c1ccc(OCC)cc1)CCN(C)C3 | 23µM | . | . | ? | . | .
Cc1[nH]nc(N=CC2=C(O)CC(C)(C)CC2=O)c1-c1ccccc1 | 16µM | . | . | ? | . | .
Oc1ccc(N2CCN(Cc3cc4c(cc3Br)OCCO4)CC2)cc1 | 23.1µM | . | . | ? | . | .
Cc1ccc(CNC(=O)c2cc(NS(=O)(=O)c3ccc(C)cc3)ccn2)cc1 | . | / | / | . | / | /
COc1ccc(/C=N/Nc2cc(C)nc(N3CCOCC3)n2)cc1 | ? | . | . | . | . | .
COCCNC(=O)C1Cc2c(-c3ccc(NC(C)=O)cc3)ccnc2O1 (configuration not stated) | ? | / | . | ? | . | .
CCCCCCCCCCCCCCC[C@@H](O)[C@H](CO)NC(C)=O | .[4.12 µM] | / | / | .[4.12 µM] | / | /
CN1CCN(C(CNC(=O)c2ccc(F)cc2)c2ccc3c(c2)OCO3)CC1 (configuration not stated) | . | / | / | . | / | /
Cc1c(C(=O)NCc2nnc(-c3ccccc3)o2)oc2c(F)cccc12 | . | . | . | . | . | .
CC(C)CCCN1C(Nc2ccccc2)=NC[C@@H]1CC(C)C | 18.4µM | ? | . | ? | . | .
CCOc1cc(/C=N/Nc2nc(C)cc(=O)[nH]2)ccc1O | . | . | . | . | . | .
COC(=O)c1sccc1NC(=O)c1cccc(OC)c1 | 21µM | . | . | ? | . | .
COc1ccccc1C(CNC(=O)c1cccc(S(=O)(=O)N2CCCc3ccccc32)c1)N(C)C (configuration not stated) | ? | . | ? | ? | . | .
O=C(CCl)Nc1cccc2ncccc12 | 9.2µM | . | -99 | 8.2µM | ? | ?
CC1CCN(CCc2nc3cc(NC(=O)COc4ccc(Cl)cc4)ccc3n2C)CC1 | ? | ? | -96.4 | ? | ? | ?
CC(C)C1OC(c2cccc(NC(=O)c3cccs3)c2)OCC1(C)C (configuration not stated) | 23µM | . | -75 | ? | ? | ?
COc1ccc(NS(=O)(=O)c2c(C)cc(C)cc2C)cn1 | . | . | . | . | . | .
O=C1OC(CC(=O)N(Cc2nnc(-c3ccccc3Cl)o2)C2CC2)c2ccccc21 (configuration not stated) | ? | . | . | ? | . | .
CCn1cc(C(=O)N(C)c2cc(C)ccc2C)c2cc(OC)c(OC)cc2c1=O | 21µM | / | / | 26µM | / | /
CCOc1ccccc1OCC(=O)Nc1cccc(S(=O)(=O)N2CCCCCC2)c1 | ? | . | . | ? | . | .
SMILES | TDP1 cell noCPT | uPA surface inh | IL-1B inflam inh | DT40 TDP1 CPT | HT1080-NT tox | HT1080 IDH1KD tx
Cc1ccccc1Cn1c2ccccc2c2cnn(CC(=O)NCC(C)c3ccccc3)c(=O)c21 (configuration not stated) | . | / | / | ? | / | /
Cc1ccc(S(=O)(=O)CCSc2n[nH]c(=O)n2-c2ccccc2)cc1 | ? | . | ? | . | ? | .
COc1cccc(Oc2ncnc(N)c2[N+](=O)[O-])c1 | . | . | ? | . | . | .
CCOC(=O)Cn1c(C)cc(COC)c(C#N)c1=O | 5.2µM | . | . | . | . | .
CCN(CC(=O)Nc1c(F)cccc1F)C(=O)CCSc1ccc(F)cc1 | . | . | . | . | . | .
COc1ccc(Nc2cc(C)c3cc(NC(=O)c4cc(OC)cc(OC)c4)ccc3n2)cc1 | 7.31µM | / | / | 9.2µM | / | /
CCc1nc2ccc(C(=O)Nc3cccc(NS(C)(=O)=O)c3)cn2c1N(C)CCN1CCOCC1 | . | / | . | . | . | .
Cc1oc2ncn(C)c(=O)c2c1C(=O)NCCCN1CCCCC1C (configuration not stated) | . | / | / | . | / | /
CC1CCCN(S(=O)(=O)c2ccc(NC(=O)C3CCN(C(=O)c4ccco4)CC3)cc2)C1 (configuration not stated) | 13µM | . | . | 21µM | . | .
COc1ccc(-n2nc(C(=O)NCCc3ccc(OC)c(OC)c3)c3c4ccccc4n(C)c3c2=O)cc1 | 14.6µM | / | / | 16.4µM | / | /
CCc1ccccc1NC(=O)c1ccc(=O)n(Cc2ccc(F)cc2)c1 | . | / | / | . | / | /
O=C(CC1SC(N2CCOCC2)=NC1=O)Nc1ccc(Cl)c(C(F)(F)F)c1 (configuration not stated) | ? | . | . | ? | . | .
N#CCc1nn(Cc2ccc(F)cc2)c(=O)c2ccccc12 | . | . | . | . | . | .
CC1Cc2ccccc2N1C(=O)CSC1=NCCS1 (configuration not stated) | ? | . | . | 10.3µM | . | .
CCc1nc2ccc(C(=O)NCCc3ccccn3)cn2c1N(CCC(C)C)CCN(C)C | ? | / | . | . | . | .
Cc1cccc(NS(=O)(=O)c2ccc(C(=O)N3CCCC3)cc2)c1C | 14.6µM | . | . | . | . | .
COc1ccc(N2C(=O)c3ccccc3NC2c2ccc(NC(C)=O)cc2)c(OC)c1 (configuration not stated) | . | . | . | . | . | .
CCCN(CCC)C(=O)CC(c1ccccc1)C1CCOC(C)(C)C1 (configuration not stated) | 23µM | . | . | ? | . | .
O=C(Nc1nc(-c2ccc(Cl)s2)cs1)c1cccs1 | 18µM | . | -84 | 23µM | ? | ?
